# Hits are enriched below; roughly 1.6% of the tested compounds scored in any of these assays.
# KCNQ2 enhance – KCNQ2 (rat) channel potentiation | AID 2239 | B-score at 10 µM | 310,000 compounds, 0.54% hits | O88943 | CHO-K1 KCNQ2, FluxOR thallium flux fluorescence; active compounds read high;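 active = fluorescence ratio B-score at least 3 SD of library B-scores, with initial fluorescence B-score within 3 of them, cut at about 5.3 in these data; same plate scores as AID 2156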;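 note: B-score of peak minus minimum over baseline fluorescence ratio after K+ and Tl+ stimulus; positive B-score means potentiation of KCNQ2 with more thallium influx and brighter signal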
# KCNQ2 block – inhibitors of rat KCNQ2 potassium channel; O88943; AID 2156; CHO-K1 KCNQ2, FluxOR thallium flux, 20 min; active compounds read low; 310,000 compounds, 1.1% hits; B-score at 10 µM;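 active = fluorescence ratio B-score at most minus 3 library SDs, with starting brightness B-score within 2 library SDs, cut at about -5.5 in these data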
# Kir21 confirm – confirmation of mouse Kir2.1 potassium channel inhibitors. shares compounds with KCNQ2 enhance. 2,300 compounds, 41% hits. Kir2.1-expressing cells, FluxOR thallium flux fluorescence; active compounds read low. Tl flux remaining, % of negative control (active compounds read low), % at 10 µM;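 active = Primary-screen hit whose thallium flux fell at least 3 control SD below untreated wells in both duplicates, with normal baseline fluorescence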;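 note: 0% = blank wells without stimulus and 100% = stimulated no-compound controls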
# HEK293 ctr – parental HEK293 activity in Kir2.1 inhibitor counter-screen | AID 2105 | 2,300 compounds, 19% hits | parental HEK293 cells, FluxOR thallium flux fluorescence; 0% = unstimulated blank wells | FluxOR signal as % of negative control (100 = no effect), % at 10 µM | shares compounds with KCNQ2 enhance;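 active = dye signal at least 3 control SD above or below untreated wells in both duplicates, raw fluorescence within 3, either direction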;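 note: percent is based on the flux ratio of peak minus minimum fluorescence over baseline F0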
# CHO-K1 Tl ctr – counter-screen for KCNQ2 potentiators: effect in parental CHO-K1 cells; shares compounds with KCNQ2 enhance; FluxOR thallium flux fluorescence; zero = vehicle mean+3SD, 100% = vehicle-minus-blank window; activity increase over 3SD of controls, % at 10 µM; 1,200 compounds, 43% hits; AID 2282;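 active = signal rise of at least 3 SD above the untreated control mean, in both duplicate wells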;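 note: counter screen of KCNQ2 potentiator hits so any rise reflects channel-independent effects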
# KCNQ1 sel pot – selectivity of KCNQ2 potentiators: effect on human KCNQ1; shares compounds with KCNQ2 enhance; CHO KCNQ1 stable, FluxOR thallium flux fluorescence; beyond 3SD, as % of vehicle-control signal; 1,200 compounds, 28% hits; AID 2283; activation over 3SD threshold, % at 10 µM;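 active = fluorescence ratio rise of at least 3 SD of vehicle wells above their mean, in both replicate wells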;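 note: 0% = vehicle mean plus 3 SD and 100% = vehicle minus unstimulated blank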
# Target sequence (P51787 whole entry, looked up): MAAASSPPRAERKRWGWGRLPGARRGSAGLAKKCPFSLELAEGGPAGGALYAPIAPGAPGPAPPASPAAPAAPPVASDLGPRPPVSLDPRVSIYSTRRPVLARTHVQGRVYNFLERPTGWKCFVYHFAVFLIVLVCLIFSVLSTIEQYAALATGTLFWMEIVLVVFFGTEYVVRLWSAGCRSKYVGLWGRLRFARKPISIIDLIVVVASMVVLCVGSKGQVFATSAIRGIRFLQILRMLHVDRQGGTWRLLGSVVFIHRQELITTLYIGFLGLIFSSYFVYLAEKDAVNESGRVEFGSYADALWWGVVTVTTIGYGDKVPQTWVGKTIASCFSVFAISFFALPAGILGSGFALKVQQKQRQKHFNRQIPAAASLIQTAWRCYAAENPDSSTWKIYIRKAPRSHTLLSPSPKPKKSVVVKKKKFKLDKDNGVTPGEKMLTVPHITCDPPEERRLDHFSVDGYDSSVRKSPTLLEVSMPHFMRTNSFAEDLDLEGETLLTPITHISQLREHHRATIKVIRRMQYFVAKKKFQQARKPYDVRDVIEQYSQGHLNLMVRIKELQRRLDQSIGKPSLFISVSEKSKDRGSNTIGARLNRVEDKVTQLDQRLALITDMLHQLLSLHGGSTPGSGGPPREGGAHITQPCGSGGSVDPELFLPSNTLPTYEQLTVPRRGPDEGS
# KCNQ2 pot confirm – confirmation of rat KCNQ2 potassium channel potentiators. shares compounds with KCNQ2 enhance. CHO-KCNQ2 cells, FluxOR thallium flux fluorescence. potentiation, less the hit threshold, % at 10 µM. 1,200 compounds, 68% hits. AID 2287;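 active = fluorescence ratio rising 3 SD or more over the vehicle control mean in both replicates, plus primary screen hit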;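 note: peak minus minimum thallium fluorescence divided by baseline after K/Tl stimulus; 0% = vehicle mean plus 3 SD and 100% = vehicle minus unstimulated blank difference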
# Kir21 spec – tests whether KCNQ2 potentiators also affect mouse Kir2.1; HEK293 Kir2.1, FluxOR thallium flux fluorescence; AID 2345; 1,200 compounds, 2% hits; activity over 3SD threshold, % at 10 µM; shares compounds with KCNQ2 enhance;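 active = fluorescence ratio rise of at least 3 SD above the vehicle-control mean, seen in both replicates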;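 note: 0% = vehicle mean plus 3 SD and 100% = vehicle minus no-stimulus blank window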
# KCNQ2 W236L pot – potentiates the retigabine-insensitive rat KCNQ2 W236L mutant channel | 940 compounds, 10% hits | current increase over 3SD of negative controls (%), active compounds read high, % at 25 µM | shares compounds with KCNQ2 enhance | CHO KCNQ2-W236L, automated patch clamp current;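 active = current increase at least 3 SD of the untreated controls above them in both duplicate recordings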
# Numbers without * were called inactive; i = inactive; / = no result given.
SMILES,KCNQ2 enhance,KCNQ2 block,Kir21 confirm,HEK293 ctr,others
COc1ccc(NC(=O)C(c2ccc(OC)cc2)N(C)C(=O)c2cnccn2)cc1 (centres undefined),6.4*,i,i,i,CHO-K1 Tl ctr=0.6*;KCNQ1 sel pot=-25;KCNQ2 pot confirm=24*;Kir21 spec=-28;KCNQ2 W236L pot=i
COc1ccc(C(O)(C2CCCCC2)C(CN2CCOCC2)c2ccccc2)cc1 (centres undefined),/,i,/,/,
CC1CN(c2ccc([N+](=O)[O-])c(NCCOc3ccccc3)c2)CC(C)N1 (centres undefined),/,i,/,/,
Cc1ccc(C2CC2C(=O)NNC(=S)Nc2cccc(C)c2)cc1 (centres undefined),9.2*,i,i,i,CHO-K1 Tl ctr=-4;KCNQ1 sel pot=-12;KCNQ2 pot confirm=64*;Kir21 spec=-54;KCNQ2 W236L pot=i
CC(=O)Oc1ccc2oc(=O)c3c(c2c1)CCCN3C(=O)CN1CCOCC1,/,i,/,/,
O=C(CSc1nc(N2CCCCC2)nc(N2CCCCC2)n1)c1ccccc1,32*,i,i,i,CHO-K1 Tl ctr=-6;KCNQ1 sel pot=38*;KCNQ2 pot confirm=20*;Kir21 spec=-28;KCNQ2 W236L pot=i
CC(C)CN(C(=O)COC(=O)CNC(=O)c1sc2ccccc2c1Cl)C1CCS(=O)(=O)C1 (centres undefined),0.6,i,i,75%*,
CC(C)(C)OC(=O)N[C@@H](Cc1ccccc1)c1nnc(S(=O)(=O)Cc2cccc(F)c2)o1,/,i,/,/,
OCOCCCn1c(C2CCCN2c2nc(-c3ccc(F)cc3)cs2)nc2cc(Cl)c(N3CCCCC3)cc21 (centres undefined),6.9*,i,i,i,CHO-K1 Tl ctr=58*;KCNQ1 sel pot=-18;KCNQ2 pot confirm=-4;Kir21 spec=-24
CC(NC(=O)CSC(=S)N1CCCC1)c1ccc(S(N)(=O)=O)cc1 (centres undefined),/,i,/,/,
CC(C)c1nnc(NC(=O)c2nc(S(=O)(=O)Cc3ccccc3)ncc2Cl)s1,15*,i,i,i,CHO-K1 Tl ctr=23*;KCNQ1 sel pot=-9;KCNQ2 pot confirm=94*;Kir21 spec=-48;KCNQ2 W236L pot=29%*
O=C(NC(=S)Nc1ccc(N2CCCCC2)cc1)c1cccs1,5.8*,i,i,126%*,CHO-K1 Tl ctr=-8;KCNQ1 sel pot=-10;KCNQ2 pot confirm=3.0*;Kir21 spec=-38;KCNQ2 W236L pot=i
CCCCc1cc(=O)oc2cc(OC(C)C(=O)NCCN3CCOCC3)c(Cl)cc12 (centres undefined),/,i,/,/,
COc1ccc(CCNC(=O)CCC(=O)N2CC(C)Oc3ccccc32)cc1OC (centres undefined),1.4,i,/,/,
COc1ccc(C(=O)NC(C)CCn2cccn2)cc1OC1CCN(C(C)C)CC1 (centres undefined),/,i,/,/,
COc1ccc(CCNc2ncnc3sc(C)cc23)cc1OC,/,i,65%*,i,
O=C(OCc1cccc([N+](=O)[O-])c1)c1ccncc1,6.6*,i,i,142%*,CHO-K1 Tl ctr=-5;KCNQ1 sel pot=-19;KCNQ2 pot confirm=1.0*;Kir21 spec=-33;KCNQ2 W236L pot=i
CCCCCCCn1c(=N)n(CC(=O)c2ccco2)c2ccccc21,1.2,i,56%*,i,
COc1ccccc1CNC(=O)CSCc1cnn(-c2ccccc2)c1-n1cccc1,/,i,i,i,
Cc1ccc(C(OCC(C)(C)C[N+](C)(C)C)c2ccccc2)cc1 (centres undefined),/,i,/,/,
Cn1c(=O)cc(SCC(=O)NCC2CCCO2)c2ccc(Cl)cc21 (centres undefined),6.2*,i,i,i,CHO-K1 Tl ctr=-15;KCNQ1 sel pot=92*;KCNQ2 pot confirm=-9;Kir21 spec=-50
CCC(C)N(C(=O)CSc1nnc(-c2ccco2)n1C)C1CCS(=O)(=O)C1 (centres undefined),0.12,i,/,/,
COC(=O)C1(NC(=O)NC2CCCCC2)CCCCC1,2.5,i,/,/,
COc1ccc(OCC(=O)N2N=C(C)CC2(O)C(F)(F)F)cc1 (centres undefined),/,i,/,/,
CC1(c2nnc(-c3ccc(F)cc3)o2)CC(c2cccc(Cl)c2)=NO1 (centres undefined),/,i,/,/,
SMILES,KCNQ2 enhance,KCNQ2 block,Kir21 confirm,HEK293 ctr,others
CCOc1ccc(CCNC(=O)c2cccc(S(=O)(=O)N3CCCCC3)c2)cc1OCC,/,i,/,/,
OC(CNCc1ccc(F)cc1)(c1ccccc1)c1ccc(F)cc1 (centres undefined),/,i,i,i,
CC(=O)c1cccc(NC(=O)COc2ccc3oc(=O)cc(C)c3c2)c1,0.63,i,/,/,
CCc1nc(SCC(=O)N2CCC(C)CC2)c2c(=O)n(C)c(=O)n(C)c2n1,16*,i,i,i,CHO-K1 Tl ctr=-7;KCNQ1 sel pot=-26;KCNQ2 pot confirm=81*;Kir21 spec=-18;KCNQ2 W236L pot=i
COC(=O)c1cc(-c2ccc(Br)cc2)c2c(=O)n(C)c(=O)n(C)c2n1,/,i,/,/,
O=C(NC1CC1)C1=C[C@H](c2csc3ccccc23)C[C@H](OCc2ccc(CO)cc2)O1,/,i,/,/,
CCCCCCCCCC[n+]1cccc2c3ccccc3ccc21,/,i,7.5%*,i,
CC(C)c1ccc(N(CC(=O)NC2CCCC2)C(=O)CCC(=O)Nc2ccccn2)cc1,0.47,i,/,/,
COC(=O)c1ccc(/C=N/N2CCN(Cc3ccccc3Cl)CC2)cc1,/,i,/,/,
Cn1nc(C(F)(F)F)c2cc(NC(=O)OCc3ccc(C(C)(C)C)cc3)sc21,6.3*,i,i,i,CHO-K1 Tl ctr=38*;KCNQ1 sel pot=-7;KCNQ2 pot confirm=-16;Kir21 spec=-34
O=C(Nc1ccc(-n2cccn2)cc1)C1CCCCN1Cc1cccc2c1OCO2 (centres undefined),/,i,/,/,
CC(=O)NC(CC(=O)NC1CCCCCC1)c1ccccc1 (centres undefined),1.4,i,/,/,
O=C(NNC(=S)Nc1ccc(F)cc1)C1CC1c1ccc(Cl)cc1 (centres undefined),1.7,i,/,/,
CC1CN(C(=S)Nc2cccc(Cl)c2Cl)CC(C)O1 (centres undefined),0.83,i,/,/,
CC(C)(C)c1cc(Cl)ccc1OCCOCCN1CCCC1,/,i,39%*,i,
C/C(=N\NC(=O)Cc1ccc(F)cc1)c1ccc(O)cc1,1.1,i,/,/,
COc1ccc(-c2csc(NC(=S)NC(=O)c3ccco3)n2)cc1Br,5.7*,i,i,i,CHO-K1 Tl ctr=30*;KCNQ1 sel pot=22*;KCNQ2 pot confirm=-10;Kir21 spec=-31
CCOc1ccc(C2NC(=O)CCC2[N+](=O)[O-])cc1 (centres undefined),/,i,/,/,
C=CCNCCCOc1ccc(Cl)cc1C(C)(C)C,/,i,28%*,i,
OCCC1CN(Cc2cccn2-c2ncccn2)CCN1C1CCCC1 (centres undefined),/,i,/,/,
CSc1ccccc1NC(=O)CN(C1CCCCC1)S(C)(=O)=O,/,i,/,/,
CN(C)c1ccc(CNCCC(Cc2ccccc2)c2ccco2)cc1 (centres undefined),/,i,/,/,
CC(/C=C/c1ccccc1)=N\NC(=O)Cn1nc(C)cc1C,1.1,i,/,/,
COc1ccc(NCC(=O)n2c(C)c(C)c3ccccc32)cc1OC,/,i,/,/,
O=C(NCCN1CCOCC1)c1ccccc1N1C(=O)[C@@H]2Cc3c([nH]c4ccccc34)C(c3ccccc3)N2C1=O (some centres undefined),/,i,/,/,
